Reference: the supplement of paper PMC6555819

How the values were obtained:
Assay in all cases: PBM binding z-score (relative to random genomic background probes); higher = stronger binding; sequences stand for … in GC…GCGATTGACAGCGTAGAATGAAGG
[1] = tested on: FXR:RXRa (NR concentration 270 nM, RXRa partner concentration 90 nM)
Procedure, shortened: (§1)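 For binding z-scores, the reference was random background probes on custom Agilent 4×180K protein-binding microarrays. These arrays were incubated 1 h with ligand-free nuclear receptor dimers in PBS pH 7.4, 2% milk, 0.02% Triton X-100, 1 mM DTT, 0.2 mg/mL BSA and 0.4 mg/ml salmon testes DNA. Fluorescence was scanned after antibody detection of each partner (one per run) and regression-normalized.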

[2] = tested on: LXRa:RXRa (NR concentration 270 nM, RXRa partner concentration 90 nM)
Procedure, shortened: as §1

[3] = tested on: LXRa homodimer (NR concentration 270 nM)
Procedure, shortened: as §1

[4] = tested on: LXRb:RXRa (NR concentration 270 nM, RXRa partner concentration 90 nM)
Procedure, shortened: as §1

[5] = tested on: LXRb homodimer (NR concentration 270 nM)
Procedure, shortened: as §1

[6] = tested on: PPARa:RXRa (NR concentration 270 nM, RXRa partner concentration 90 nM)
Procedure, shortened: as §1

[7] = tested on: PPARg:RXRa (NR concentration 180 nM, RXRa partner concentration 90 nM)
Procedure, shortened: as §1

[8] = tested on: PPARg:RXRa 270nM:90nM, anti-RXR (NR concentration 270 nM, RXRa partner concentration 90 nM)
Procedure, shortened: as §1

[9] = tested on: PPARg:RXRa 30nM:10nM, anti-RXR (NR concentration 30 nM, RXRa partner concentration 10 nM)
Procedure, shortened: as §1

[10] = tested on: PPARg:RXRa 90nM:30nM, anti-RXR (NR concentration 90 nM, RXRa partner concentration 30 nM)
Procedure, shortened: as §1

[11] = tested on: PPARg:RXRa DBDmut IVT, anti-RXR (DBD mutation: RXRa K156A/R161A, NR concentration 270 nM, RXRa partner concentration 90 nM)
Procedure, shortened: as §1

[12] = tested on: PPARg:RXRa IVT, anti-PPARg (NR concentration 270 nM, RXRa partner concentration 90 nM)
Procedure, shortened: as §1

[13] = tested on: PPARg DBDmut:RXRa IVT, anti-PPARg (DBD mutation: PPARg1 K132A/R137A, NR concentration 270 nM, RXRa partner concentration 90 nM)
Procedure, shortened: as §1

[14] = tested on: PPARg DBDmut IVT, anti-PPARg (DBD mutation: PPARg1 K132A/R137A, NR concentration 270 nM)
Procedure, shortened: as §1

[15] = tested on: PPARg homodimer (NR concentration 180 nM)
Procedure, shortened: as §1

[16] = tested on: PXR:RXRa (NR concentration 270 nM, RXRa partner concentration 90 nM)
Procedure, shortened: as §1

[17] = tested on: PXR homodimer (NR concentration 270 nM)
Procedure, shortened: as §1

[18] = tested on: RARa:RXR (NR concentration 270 nM, RXRa partner concentration 90 nM)
Procedure, shortened: as §1

[19] = tested on: RARa homodimer (NR concentration 270 nM)
Procedure, shortened: as §1

[20] = tested on: RARb:RXRa (NR concentration 270 nM, RXRa partner concentration 90 nM)
Procedure, shortened: as §1

Sequence	PBM binding z-score [1]	PBM binding z-score [2]	PBM binding z-score [3]	PBM binding z-score [4]	PBM binding z-score [5]	PBM binding z-score [6]	PBM binding z-score [7]	PBM binding z-score [8]	PBM binding z-score [9]	PBM binding z-score [10]	PBM binding z-score [11]	PBM binding z-score [12]	PBM binding z-score [13]	PBM binding z-score [14]	PBM binding z-score [15]	PBM binding z-score [16]	PBM binding z-score [17]	PBM binding z-score [18]	PBM binding z-score [19]	PBM binding z-score [20]
GATACAGGGTCAGCGAGAGGCCAGAGTATGGAAA	5.07	3.15	-0.446	2.63	-1.12	5.05	4.14	3.78	1.07	2.38	1.16	2.78	-0.0146	-0.645	2.81	3.7	0.293	4.49	0.19	4.26
CCTACTGGGCGAAAAAGGTCATTGATGCCGATAA	3.16	3.79	2.59	3.91	-0.182	4.45	1.67	3.1	0.977	1.93	0.836	1.94	-0.234	-0.941	2.25	4.39	1.04	4.66	0.67	3.68
AGTCAAAGTTCACTAGGTAAGGTAAGATTCAGCT	5.15	4.75	3.2	3	1.19	4.4	6.73	5.99	3.11	5.44	1.79	4.24	1.06	0.795	2.55	3.83	2.61	3.3	1.36	4.8
CCTATTAGTTCACCATAAGGGCAACCGAAGCTCG	1.35	2.07	0.985	1.29	0.844	1.67	0.515	0.652	-0.043	0.491	0.837	0.596	0.806	0.145	1.92	2.63	1.48	2.33	1.26	3.21
ATATGTAGGTTACATACGGGTCATTCAGGCTATG	2.41	4.56	1.98	2.83	0.718	4.43	6.06	4.92	2.62	4.19	7.45	7.06	2.47	2.75	1.74	3.1	0.979	3.65	0.636	2.33
CCTAGCAGGCCAATCTGGGTCAGTCAAGGCTTGA	0.816	0.419	-0.663	0.0551	-1.41	1.97	0.228	0.88	-0.729	0.114	3.27	3.61	-0.788	-1.02	-0.0146	0.0599	-0.751	0.0549	-0.68	1.28
ACTAGCAGGGCAAGTTTGGGTCACTCAAACAAAG	1.11	0.854	-0.346	1.07	-0.746	1.85	0.29	0.531	-0.392	0.0112	2.04	1.96	-0.127	-0.121	0.449	1.13	-0.488	2.07	-0.817	2.43
CCTCGGAGGACAACGGGAGGTCAGAGCTGCCAGA	1.17	2.32	1.9	1.52	-0.594	2.1	0.336	0.563	-0.741	-0.147	-0.505	0.451	-1.39	-1.24	2.26	2.45	0.352	2.8	0.367	2.92
CCTAGTAGTTGACCATAAGGGCAACCGAAGCTCG	0.577	0.379	0.118	0.228	0.0472	0.369	0.269	0.285	-0.556	0.0396	-0.333	0.506	-0.485	-0.576	1.26	0.431	0.221	0.651	0.534	1.49
TCATATAGGTAAATTCTAGGTGAAAGTCCGATCT	1.45	1	0.27	0.797	0.0785	2.29	1.84	3.22	4.21	3.75	3.83	4.08	1.26	1.32	1.09	0.778	0.524	1.22	1.61	0.593
ACAGACAGGTGATGAAGGTTACTCAGGCTATCAT	0.29	0.278	0.0459	0.276	-0.288	0.714	0.777	0.381	0.107	0.0691	0.431	0.604	0.785	-0.154	0.281	0.38	0.162	0.715	0.502	0.957
ATCTCTAGGTATAGTTCAGTGAAAGATCGATAGA	0.622	1.11	0.814	0.685	1.21	0.726	0.816	1.55	0.666	1.4	0.435	0.496	1.64	2.13	1.8	0.83	1.11	1.08	1.34	1.15
TTACTAAGGTGAGCTGAGGTCGTTGATCCAACTC	2.26	1.54	-0.344	1.04	-0.663	1.97	0.363	1.26	0.174	0.711	2.04	2.66	0.501	0.0653	0.306	5.17	0.515	2.16	-0.407	2.07
CGTCCAAGGTCAGAGAGGTCGGTGAATGCCGAGT	4.71	3.52	0.408	2.4	-0.461	3.87	2	2.92	0.323	1.8	2.42	2.66	-0.525	-1.08	0.814	3.88	5.12	2.96	-0.301	4.51
